A number with no mark means an inactive call.
compound: C#CCNC(=O)CCSSCCC(=O)NCCc1ccc(C=O)c(C=O)c1; assay: lysine labeling ratio R10:1 (500 µM / 50 µM probe), SILAC-ABPP in living cells; higher = lower intrinsic lysine reactivity toward the probe, active = 2 or less; conditions: HeLa; probe concentrations 500 vs 50 µM
How it was run: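 With forward and reverse label swaps, light and heavy SILAC HeLa cells, alive and in PBS at room temperature, were exposed to either 500 µM or 50 µM of an alkyne-tagged lysine probe bearing a disulfide link. After mixing, lysates were clicked to biotin-azide, cut with trypsin, pulled down on neutravidin, freed with DTT, alkylated and analysed on a TIMS-TOF Pro by LC-MS/MS. The per-lysine value R is the median over forward and reverse replicates of the filtered median high-probe/low-probe MS1 peptide ratio. It is capped at 20.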

Sequence of UniProt Q13813 (Q13813 whole entry): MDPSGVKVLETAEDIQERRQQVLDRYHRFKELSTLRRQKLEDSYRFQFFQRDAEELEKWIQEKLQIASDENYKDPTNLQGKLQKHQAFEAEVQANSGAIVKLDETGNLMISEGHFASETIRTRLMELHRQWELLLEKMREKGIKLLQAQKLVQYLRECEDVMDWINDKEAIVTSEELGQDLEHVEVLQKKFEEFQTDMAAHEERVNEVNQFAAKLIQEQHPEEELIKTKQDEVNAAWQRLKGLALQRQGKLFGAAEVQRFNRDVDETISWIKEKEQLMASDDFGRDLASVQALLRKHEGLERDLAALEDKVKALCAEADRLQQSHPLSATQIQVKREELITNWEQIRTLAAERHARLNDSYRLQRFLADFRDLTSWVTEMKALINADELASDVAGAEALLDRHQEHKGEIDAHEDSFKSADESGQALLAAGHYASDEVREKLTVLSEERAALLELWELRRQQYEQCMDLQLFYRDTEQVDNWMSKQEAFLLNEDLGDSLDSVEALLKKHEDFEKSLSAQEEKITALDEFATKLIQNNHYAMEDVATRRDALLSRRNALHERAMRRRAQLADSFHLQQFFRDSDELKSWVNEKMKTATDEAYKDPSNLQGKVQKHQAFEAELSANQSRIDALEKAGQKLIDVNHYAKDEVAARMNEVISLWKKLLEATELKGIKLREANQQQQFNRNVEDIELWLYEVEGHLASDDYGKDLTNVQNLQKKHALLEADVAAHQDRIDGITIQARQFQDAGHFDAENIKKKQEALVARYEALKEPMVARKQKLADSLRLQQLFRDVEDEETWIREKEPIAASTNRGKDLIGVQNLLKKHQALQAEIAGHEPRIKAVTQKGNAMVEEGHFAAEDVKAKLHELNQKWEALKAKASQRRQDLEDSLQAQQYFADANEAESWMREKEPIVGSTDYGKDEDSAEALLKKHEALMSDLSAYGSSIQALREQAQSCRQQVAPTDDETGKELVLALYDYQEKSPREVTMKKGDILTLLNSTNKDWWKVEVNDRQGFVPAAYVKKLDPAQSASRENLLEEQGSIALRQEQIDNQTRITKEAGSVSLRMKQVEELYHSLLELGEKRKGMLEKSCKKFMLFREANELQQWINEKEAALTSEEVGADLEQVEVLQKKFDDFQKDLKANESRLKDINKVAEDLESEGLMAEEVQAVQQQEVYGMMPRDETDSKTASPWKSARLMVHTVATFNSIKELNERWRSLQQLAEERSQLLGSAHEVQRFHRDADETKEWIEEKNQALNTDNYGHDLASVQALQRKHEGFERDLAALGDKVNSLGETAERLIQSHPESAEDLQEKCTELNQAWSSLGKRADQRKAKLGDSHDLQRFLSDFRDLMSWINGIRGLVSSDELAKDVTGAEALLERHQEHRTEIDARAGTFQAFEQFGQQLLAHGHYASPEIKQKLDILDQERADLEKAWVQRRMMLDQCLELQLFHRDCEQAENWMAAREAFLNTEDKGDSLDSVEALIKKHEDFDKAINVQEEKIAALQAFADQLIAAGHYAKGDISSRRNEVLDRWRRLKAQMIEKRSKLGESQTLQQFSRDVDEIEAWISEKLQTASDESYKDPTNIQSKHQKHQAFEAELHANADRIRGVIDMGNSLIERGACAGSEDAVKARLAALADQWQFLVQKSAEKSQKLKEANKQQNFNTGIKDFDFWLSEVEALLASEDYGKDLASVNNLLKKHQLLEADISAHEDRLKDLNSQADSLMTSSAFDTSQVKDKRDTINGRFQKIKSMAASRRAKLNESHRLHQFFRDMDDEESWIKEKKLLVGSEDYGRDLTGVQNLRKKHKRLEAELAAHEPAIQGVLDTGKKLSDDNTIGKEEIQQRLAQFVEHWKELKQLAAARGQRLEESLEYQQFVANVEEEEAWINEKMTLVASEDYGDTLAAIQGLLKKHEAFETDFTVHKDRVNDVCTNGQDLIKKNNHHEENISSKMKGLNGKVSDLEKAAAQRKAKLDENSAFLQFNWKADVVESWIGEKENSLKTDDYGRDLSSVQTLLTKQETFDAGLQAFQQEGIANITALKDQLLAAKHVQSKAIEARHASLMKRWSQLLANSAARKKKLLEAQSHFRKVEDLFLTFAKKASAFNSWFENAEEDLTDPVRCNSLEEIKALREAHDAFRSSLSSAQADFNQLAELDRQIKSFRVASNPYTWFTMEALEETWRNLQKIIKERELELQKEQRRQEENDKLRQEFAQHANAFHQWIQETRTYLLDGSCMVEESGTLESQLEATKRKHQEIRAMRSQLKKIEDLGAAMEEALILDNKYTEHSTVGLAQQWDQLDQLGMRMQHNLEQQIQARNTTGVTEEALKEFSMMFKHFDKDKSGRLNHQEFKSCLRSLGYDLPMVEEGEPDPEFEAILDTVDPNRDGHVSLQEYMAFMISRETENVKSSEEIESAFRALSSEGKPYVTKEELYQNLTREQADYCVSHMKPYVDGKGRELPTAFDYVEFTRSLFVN
Sequence of UniProt P22626 (P22626 whole entry): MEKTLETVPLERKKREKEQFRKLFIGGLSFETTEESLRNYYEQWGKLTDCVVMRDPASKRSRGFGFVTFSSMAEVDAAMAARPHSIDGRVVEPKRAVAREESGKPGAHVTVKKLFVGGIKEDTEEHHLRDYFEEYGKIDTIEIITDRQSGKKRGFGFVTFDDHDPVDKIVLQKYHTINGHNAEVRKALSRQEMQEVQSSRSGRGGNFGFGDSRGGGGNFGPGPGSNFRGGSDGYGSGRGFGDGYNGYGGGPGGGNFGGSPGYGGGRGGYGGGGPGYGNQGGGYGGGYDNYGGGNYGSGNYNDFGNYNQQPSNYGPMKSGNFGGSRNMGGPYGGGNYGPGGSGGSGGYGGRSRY
Sequence of UniProt P27816 (P27816 whole entry): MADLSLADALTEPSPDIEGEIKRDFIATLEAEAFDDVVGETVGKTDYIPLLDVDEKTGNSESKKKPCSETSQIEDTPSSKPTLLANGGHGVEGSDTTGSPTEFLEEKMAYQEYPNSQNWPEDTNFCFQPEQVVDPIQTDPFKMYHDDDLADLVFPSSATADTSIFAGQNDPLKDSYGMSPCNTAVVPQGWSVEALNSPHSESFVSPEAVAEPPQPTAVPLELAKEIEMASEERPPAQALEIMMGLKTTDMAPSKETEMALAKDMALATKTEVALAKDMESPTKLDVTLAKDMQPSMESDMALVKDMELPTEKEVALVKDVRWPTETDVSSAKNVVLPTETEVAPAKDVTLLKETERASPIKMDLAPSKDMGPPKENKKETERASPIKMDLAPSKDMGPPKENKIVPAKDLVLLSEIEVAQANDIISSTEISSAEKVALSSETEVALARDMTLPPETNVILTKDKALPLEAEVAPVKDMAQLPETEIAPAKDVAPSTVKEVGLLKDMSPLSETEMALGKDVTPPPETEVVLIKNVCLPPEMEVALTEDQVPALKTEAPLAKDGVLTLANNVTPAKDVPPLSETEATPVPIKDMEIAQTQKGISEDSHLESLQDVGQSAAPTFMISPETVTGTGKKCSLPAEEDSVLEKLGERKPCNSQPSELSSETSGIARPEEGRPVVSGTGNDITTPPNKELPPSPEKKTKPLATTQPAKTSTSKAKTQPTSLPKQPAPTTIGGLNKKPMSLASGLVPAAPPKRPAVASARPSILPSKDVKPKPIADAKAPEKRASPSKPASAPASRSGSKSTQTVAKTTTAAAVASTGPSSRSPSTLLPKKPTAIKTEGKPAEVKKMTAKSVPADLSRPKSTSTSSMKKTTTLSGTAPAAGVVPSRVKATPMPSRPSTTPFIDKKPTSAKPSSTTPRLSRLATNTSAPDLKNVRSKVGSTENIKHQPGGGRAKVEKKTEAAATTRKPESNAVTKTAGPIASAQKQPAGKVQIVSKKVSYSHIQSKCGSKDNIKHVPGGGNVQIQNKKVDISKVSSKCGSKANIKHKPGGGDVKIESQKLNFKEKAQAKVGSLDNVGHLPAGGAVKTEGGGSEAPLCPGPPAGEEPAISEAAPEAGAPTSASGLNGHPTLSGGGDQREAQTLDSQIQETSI
Sequence of UniProt Q9BVC6 (Q9BVC6 whole entry): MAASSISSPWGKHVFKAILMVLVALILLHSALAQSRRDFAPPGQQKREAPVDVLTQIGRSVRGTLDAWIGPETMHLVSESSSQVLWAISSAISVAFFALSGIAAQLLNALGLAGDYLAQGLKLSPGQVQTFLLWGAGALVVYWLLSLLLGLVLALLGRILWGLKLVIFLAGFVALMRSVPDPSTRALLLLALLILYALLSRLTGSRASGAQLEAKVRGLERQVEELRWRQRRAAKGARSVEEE
Sequence of UniProt Q9NZN4 (Q9NZN4 whole entry): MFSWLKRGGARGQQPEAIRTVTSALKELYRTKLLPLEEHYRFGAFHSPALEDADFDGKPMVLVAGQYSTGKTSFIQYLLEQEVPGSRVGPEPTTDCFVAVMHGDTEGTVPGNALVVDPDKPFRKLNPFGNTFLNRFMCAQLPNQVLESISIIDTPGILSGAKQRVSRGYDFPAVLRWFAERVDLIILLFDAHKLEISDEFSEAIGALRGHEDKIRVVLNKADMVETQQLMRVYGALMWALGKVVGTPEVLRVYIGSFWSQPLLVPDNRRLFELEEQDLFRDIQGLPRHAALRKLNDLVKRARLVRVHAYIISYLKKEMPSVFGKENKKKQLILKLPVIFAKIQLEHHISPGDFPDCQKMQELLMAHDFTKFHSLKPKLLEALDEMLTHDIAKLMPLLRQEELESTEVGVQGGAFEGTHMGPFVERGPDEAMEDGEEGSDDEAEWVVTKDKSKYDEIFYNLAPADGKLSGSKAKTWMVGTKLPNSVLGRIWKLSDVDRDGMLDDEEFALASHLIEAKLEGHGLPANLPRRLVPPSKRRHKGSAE
Sequence of UniProt P19256 (P19256 whole entry): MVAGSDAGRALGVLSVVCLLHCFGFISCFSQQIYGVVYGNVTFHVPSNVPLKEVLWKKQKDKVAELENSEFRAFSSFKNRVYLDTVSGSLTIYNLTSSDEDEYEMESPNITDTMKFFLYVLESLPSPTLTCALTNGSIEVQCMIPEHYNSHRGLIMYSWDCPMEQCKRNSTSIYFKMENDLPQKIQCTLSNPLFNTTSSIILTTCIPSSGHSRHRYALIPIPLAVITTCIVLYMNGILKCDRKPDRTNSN

Target | lysine labeling ratio R10:1
TXLNA (lysine site: K256) (UniProt P40222) | 3.67
EHD2 (lysine site: K32) (UniProt Q9NZN4) | 2.92
UniProt P62826 (lysine site: K99) | 2.78
GPI (lysine site: K34) (UniProt P06744) | 2.53
MSN (lysine site: K458) (UniProt P26038) | 1.55 (active)
TMEM109 (lysine site: K215) (UniProt Q9BVC6) | 3.67
UniProt P23352 (lysine site: K285) | 3.04
FN1 (lysine site: K2072) (UniProt P02751) | 9.06
MAP4 (lysine site: K933) (UniProt P27816) | 1.9 (active)
HNRNPA2B1 (lysine site: K120) (UniProt P22626) | 5.33
PGRMC1 (lysine site: K105) (UniProt O00264) | 2.63
ANXA7 (lysine site: K268) (UniProt P20073) | 2.89
UniProt O60245 (lysine site: K810) | 0.802 (active)
CHCHD3 (lysine site: K63) (UniProt Q9NX63) | 1.33 (active)
UniProt Q8WXI7 (lysine site: K13714) | 7.68
CD58 (lysine site: K62) (UniProt P19256) | 5.48
SPTAN1 (lysine site: K1699) (UniProt Q13813) | 3.27
